A selection: hits, their analogues and other compounds. The true share with any hit is near 2.7%.
DNA FID counter: compounds displacing fluorescent DNA intercalator, primary screen, artefact control for HCV NS3 helicase inhibitor project, biochemical, FID fluorescence | inhibition, % at 7.9 µM | DNA fluorescent intercalator displacement | actives 0.17% (n = 290,000); in the data active = inhibition above about 37%;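 note: higher means more ethidium bromide displaced from hairpin DNA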
ANO1 block: TMEM16A chloride channel inhibitors, primary screen, cell-based, HTS | Anoctamin-1 (Mus musculus), Q8BHY3 | HEK293 TMEM16A/YFP iodide influx fluorescence, ionomycin | normalized B-score (activity score, 25-100; higher = stronger inhibition) at 10 µM | actives 1.2% (n = 310,000);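 active = ratio plate-corrected score three or more library SD toward inhibition, starting fluorescence score within five deviations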;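 note: score derived from kinetic fluorescence span divided by baseline fluorescence per well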
TMEM16A act: TMEM16A chloride channel activators or potentiators, primary screen, cell-based, HTS | actives 0.3% (n = 340,000) | Anoctamin-1 (Mus musculus), Q8BHY3 | HEK293 TMEM16A/YFP-H148Q/I152L, iodide quench fluorescence; active compounds read low | B-score at 10 µM;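 active = fluorescence-ratio B-score plate-corrected deviation score at least 3 library SD below zero, with starting fluorescence score within 5 deviations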;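 note: channel opened by trigger with iodide after compound preincubation; score built on the fluorescence ratio of max minus min over baseline; more negative score means more quench and so TMEM16A activation or potentiation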
PP1 inh: PP1-alpha phosphatase inhibitors, primary screen, counter-screen for PP5 inhibitor project, biochemical, fluorescence, OMFP substrate, single point; purified PP1alpha; inhibition, % at 6.7 µM; actives 0.9% (n = 320,000); AID 2235, 2010;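 active = inhibition above the mean inhibition of all tested compounds plus 3 SD, computed separately for each screening campaign, cut at about 15% in these data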
PREPL inhibitor: PREPL enzyme inhibitors, primary screen, biochemical, fluorescence polarization | recombinant PREPL, fluorescence polarization activity-based probe | inhibition, % at 5.96 µM | actives 0.68% (n = 320,000) | AID 2751, 2010; in the data active = inhibition above about 43%
PP5 primary: PP5 phosphatase inhibitors, primary screen, biochemical, fluorescence; Serine/threonine-protein phosphatase 5 (Homo sapiens), P53041; AID 1987, 2009; purified PP5c, OMFP substrate fluorescence; inhibition, % at 6.7 µM; actives 0.18% (n = 320,000);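 active = inhibition above the campaign's mean inhibition across all tested compounds plus 3 SD, cut at about 9.5% in these data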
Hits are given with their value.

For CCCCn1c(N)c(N(CC(C)C)C(=O)CCNC(=O)c2ccc(Cl)cc2)c(=O)[nH]c1=O the results were ANO1 block inactive, TMEM16A act inactive, PP1 inh inactive, PREPL inhibitor inactive and PP5 primary inactive.
`Cn1c(=O)c(/C=C/c2ccc(F)cc2)nc2ccccc21` gave DNA FID counter inactive and TMEM16A act -7.
Cc1ccc(NC(=S)N2CCC(NC(=O)c3ccco3)CC2)cc1C was read as DNA FID counter inactive, ANO1 block inactive, TMEM16A act inactive, PP1 inh inactive, PREPL inhibitor inactive and PP5 primary inactive.
Screening CC(=O)c1ccc2c3c(cc(C)c2c1)CCCC3 returned TMEM16A act inactive.
Screening COc1ccccc1NC(=O)CCC(=O)OCC(=O)c1ccc(C)c([N+](=O)[O-])c1 returned DNA FID counter inactive, ANO1 block inactive, TMEM16A act inactive, PP1 inh inactive, PREPL inhibitor inactive and PP5 primary inactive.
CCOC(=O)C(C)On1c(-c2cccc(Cl)c2)nc2ccc([N+](=O)[O-])cc21 (stereo unspecified) was read as DNA FID counter inactive, ANO1 block 100, TMEM16A act inactive, PP1 inh inactive, PREPL inhibitor inactive and PP5 primary inactive.
`COc1ccc(NC(=O)c2ccc(OC)c(S(=O)(=O)N3CCCCC3C)c2)cn1` (stereo unspecified) gave TMEM16A act inactive, PP1 inh inactive, PREPL inhibitor inactive and PP5 primary inactive.
Screening S=C(NCCc1ccccc1)Nc1ccc(Cl)cc1 returned DNA FID counter inactive, ANO1 block inactive, TMEM16A act inactive, PP1 inh inactive, PREPL inhibitor inactive and PP5 primary inactive.
For CSc1ccc(NC(=O)Nc2cccn(Cc3ccccc3)c2=O)cc1 the results were DNA FID counter inactive, ANO1 block 100, TMEM16A act inactive, PP1 inh inactive, PREPL inhibitor inactive and PP5 primary inactive.
OC(Cc1cccnc1)c1ccccc1 (stereo unspecified) was read as TMEM16A act inactive.
For O=c1c2c(nc3cc(-c4ccccc4Cl)[nH]n13)CCS2 the results were DNA FID counter inactive, ANO1 block inactive, TMEM16A act inactive, PP1 inh 16.8, PREPL inhibitor inactive and PP5 primary inactive.
Screening NNC(=O)c1cccn(Cc2ccc(Cl)cc2Cl)c1=O returned DNA FID counter inactive, ANO1 block inactive, TMEM16A act -7.19, PP1 inh inactive, PREPL inhibitor inactive and PP5 primary inactive.
Oc1c(Br)cc(Br)c(/C=N/n2c(-c3ccccc3)n[nH]c2=S)c1Br was read as DNA FID counter inactive, ANO1 block 100, TMEM16A act inactive, PP1 inh inactive, PREPL inhibitor inactive and PP5 primary inactive.
N#Cc1cccc(NC(=O)COC(=O)c2cc(S(=O)(=O)Nc3ccccc3Cl)ccc2O)c1 was read as TMEM16A act inactive and PREPL inhibitor inactive.
Screening CC(=O)Nc1ccc(-c2sc(Nc3cccc4ccccc34)n[n+]2-c2ccccc2)cc1 returned DNA FID counter inactive, ANO1 block inactive, TMEM16A act -12, PP1 inh inactive, PREPL inhibitor inactive and PP5 primary inactive.
Screening Cc1c(-c2c(C#N)c(N)nc3c2CCCCCC3)cnn1C returned DNA FID counter inactive, ANO1 block inactive, TMEM16A act inactive, PP1 inh inactive, PREPL inhibitor inactive and PP5 primary inactive.
N#Cc1ccccc1Oc1ccccc1C=O was read as DNA FID counter inactive, ANO1 block inactive, TMEM16A act inactive, PP1 inh inactive, PREPL inhibitor inactive and PP5 primary inactive.
CN(c1ccc(C(=O)Nc2cccnc2)cc1)S(=O)(=O)c1ccccc1 was read as DNA FID counter inactive, ANO1 block inactive, TMEM16A act -4.99, PP1 inh inactive, PREPL inhibitor inactive and PP5 primary inactive.
